MT1-MMP txn act – MT1-MMP promoter reporter activation – cell-based, luciferase luminescence, primary screen | HT1080 MT1-MMP promoter luciferase reporter, overnight; active compounds read high | activation factor at 10 µM | 0.16% of 86,000 active;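 active = activation factor of at least 2 for MT1-MMP transcription at 10 µM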
Smad3 FoxH1 inh – Smad3/FoxH1 peptide binding inhibitors, primary screen, biochemical, TR-FRET; 0.29% of 88,000 active; inhibition, % at 25 µM; Mothers against decapentaplegic homolog 3 (Homo sapiens), P84022; AID 630, 2007; TR-FRET Smad3/Dy647-FoxH1 peptide binding, europium anti-His;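 active = compounds that reduce the energy-transfer binding signal between the protein and its labelled peptide by more than half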;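 also: 0% = Smad3 plus labelled peptide maximal FRET and 100% = peptide-only background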
Target sequence (P84022 whole entry, looked up): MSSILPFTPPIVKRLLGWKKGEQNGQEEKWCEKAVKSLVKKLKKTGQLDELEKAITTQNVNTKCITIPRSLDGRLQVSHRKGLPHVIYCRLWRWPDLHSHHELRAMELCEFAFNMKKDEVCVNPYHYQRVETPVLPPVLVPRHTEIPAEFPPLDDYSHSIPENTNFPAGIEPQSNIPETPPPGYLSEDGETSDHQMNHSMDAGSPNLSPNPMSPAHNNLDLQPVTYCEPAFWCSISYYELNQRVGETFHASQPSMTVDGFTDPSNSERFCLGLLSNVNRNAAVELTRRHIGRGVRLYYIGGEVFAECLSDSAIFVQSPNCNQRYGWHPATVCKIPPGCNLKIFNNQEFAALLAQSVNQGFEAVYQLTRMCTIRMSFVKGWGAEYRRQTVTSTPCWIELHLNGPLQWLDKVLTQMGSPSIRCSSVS
Measles CPE – compounds protecting cells from measles virus cytopathic effect, primary screen, measles RdRp inhibitor project, single point, MLSMR library, absorbance. Measles virus-infected cells, CPE protection. protection (pct of control), % at 4 µM. 1.5% of 140,000 active. AID 841, 2007; in the data active = protection mostly above about 24%, no sharp cut-off; inactive = mostly below about 26%
The depositor's hits bear a star. In the library only some 1.7% were active in any assay of this set; here they are far more common.

For CCOc1ccc(C(C)=O)cc1Cn1nc(C(=O)O)c2ccccc2c1=O the results were MT1-MMP txn act 1.2, Smad3 FoxH1 inh 0 and Measles CPE 50*.
C=CCn1c(C)cc(C(=O)COC(=O)CNC(=O)c2ccccc2)c1C was read as Measles CPE 26*.
Screening S=c1[nH]ccn1-c1cccc(Cl)c1 returned Measles CPE 4.
`CSc1ccc(-c2nnn(Cc3ccc(Br)cc3)n2)cc1` gave MT1-MMP txn act 1.3, Smad3 FoxH1 inh 6 and Measles CPE 9.
For Cc1nnc(S(=O)(=O)c2ccc(N=Nc3c(N)nc(N)nc3N)cc2)s1 the results were Smad3 FoxH1 inh -6.
Screening COCCN1Cc2c(sc(C)c2C)N(C(=O)c2ccccc2)C1 returned MT1-MMP txn act 1.5, Smad3 FoxH1 inh -10 and Measles CPE 4.
`O=C(N/N=C/c1ccc[nH]1)c1ccc(Cl)cc1` gave Measles CPE 9.
For CCS(=O)(=O)N1Cc2ccccc2CC1C(=O)Nc1nnc(SCc2ccc(F)cc2)s1 (stereo not given) the results were Measles CPE 3.
Screening CN(C)/C=C(\C(=O)c1ccc(F)cc1F)c1nnnn1-c1ccccc1 returned Measles CPE 9.
CCCC1Nc2ccc(C(=O)O)cc2C2C=CCC12 (stereo not given) was read as Measles CPE 12.
For O=C(O)Cn1ccnc1[N+](=O)[O-] the results were Smad3 FoxH1 inh 0.
For CC(C)(CN)SCc1ccccc1 the results were Smad3 FoxH1 inh 4.
CCNC(=O)/C(=C\C=C\c1ccccc1)NC(=O)c1ccc(Br)o1 was read as Measles CPE 18.
For Cc1ccc(Cn2cnc3ccccc32)cc1C the results were Measles CPE 37.
CSc1nc2ccccc2s1 was read as Measles CPE 11.
Screening Cc1cc(/C=N/n2cnnc2)c(C)n1-c1ccc(OCc2ccccc2F)cc1 returned MT1-MMP txn act 1.2, Smad3 FoxH1 inh -2 and Measles CPE 0.
`O=C1Cc2ccccc2N1c1c(Cl)cccc1Cl` gave MT1-MMP txn act 2.2*, Smad3 FoxH1 inh -2 and Measles CPE 8.
Screening CCOC(=O)c1c(C)[nH]c(C(=O)C(C)OC(=O)c2cccc(OCc3c(C)noc3C)c2)c1C (stereo not given) returned MT1-MMP txn act 1.1, Smad3 FoxH1 inh 26 and Measles CPE 77*.
CCCCCCCCNc1ncnc2ccccc12 was read as MT1-MMP txn act 1.2, Smad3 FoxH1 inh -3 and Measles CPE 40.
COc1ccccc1N1CCN(Cc2cccs2)CC1 was read as MT1-MMP txn act 1, Smad3 FoxH1 inh 13 and Measles CPE 96*.
Screening CCOc1ccc(N(CC(=O)Nc2ccc(OC)cc2)S(C)(=O)=O)cc1 returned MT1-MMP txn act 1.7, Smad3 FoxH1 inh -3 and Measles CPE 48*.
For O=C(CCNc1ccc(Cl)cc1)c1cccs1 the results were Measles CPE 28.
For Cc1nc(SCC(=O)N2CC(C)OC(C)C2)nc(C)c1C (stereo not given) the results were MT1-MMP txn act 1, Smad3 FoxH1 inh -6 and Measles CPE 26*.
For O=C(O)c1cccc(OCCO)c1 the results were Smad3 FoxH1 inh -1.
Screening CN(CCOc1ccc(-c2ccn(S(=O)(=O)c3c(Cl)cccc3Cl)n2)cc1)c1ccccn1 returned Measles CPE 1.
Screening O=C(COc1ccc2ccccc2c1)NCCNC(=O)COc1ccc2ccccc2c1 returned MT1-MMP txn act 1.4, Smad3 FoxH1 inh -20 and Measles CPE 85*.
`Cn1ccnc1C[C@@](C)(O)c1ccccc1` gave Smad3 FoxH1 inh -1.
Screening COCCNC(=O)CSc1nc(N)c(NC(=O)c2ccccc2F)c(=O)[nH]1 returned Measles CPE 5.
NCCCc1ccc2oc3ccccc3c2c1 was read as Smad3 FoxH1 inh -3.
`COc1ccc(C/C(C)=N/NC(=S)Nc2ccccc2)cc1` gave Measles CPE 12.
For Cc1cc(C(=O)Nc2c(C)nn(Cc3c(Cl)cccc3Cl)c2C)no1 the results were MT1-MMP txn act 1.1, Smad3 FoxH1 inh 12 and Measles CPE 6.
`COC(=O)[C@@H]1C[C@H]1[C@@H](NC(=O)c1cc(C)nn1C)c1ccccc1` gave MT1-MMP txn act 1.2.
CC(C)C(=O)Nc1ccc(C(=O)N2CCCCCC2)cc1 was read as MT1-MMP txn act 0.9, Smad3 FoxH1 inh -18 and Measles CPE 39*.
`NS(=O)(=O)c1ccc(NCc2nc3ccccc3[nH]2)cc1` gave Smad3 FoxH1 inh -3.
Screening CCOCCCNC(=S)Nc1cc(C)cc(C)c1 returned Measles CPE 15.
Screening COc1ccc(C2C=C(C34CC5CC(CC(C5)C3)C4)NC(=S)N2)cc1 (stereo not given) returned Measles CPE 8.
Screening CCOCN(C(=O)Cn1c(CO)nc2ccccc21)c1c(C)cccc1CC returned MT1-MMP txn act 1.1, Smad3 FoxH1 inh -5 and Measles CPE 35*.
`O=C1CC(N2CCN(c3ccccc3)CC2)C(=O)N1CCc1ccccc1` (stereo not given) gave MT1-MMP txn act 1.1, Smad3 FoxH1 inh 1 and Measles CPE 40*.
For Cc1ccc(-c2csc(NC(=O)c3cccc(S(=O)(=O)N4CCN(C)CC4)c3)n2)cc1 the results were MT1-MMP txn act 1.1, Smad3 FoxH1 inh -3 and Measles CPE 6.
Screening Cc1nc(NC(=O)/C=C/c2ccc(C(C)(C)C)cc2)sc1C(=O)N(C)C returned Measles CPE 5.
`C[C@@]12CC[C@@H]3[C@H](CC=C4C[C@@H](O)CC[C@@]43C)[C@H]1CC[C@H]2N(CCO)CCO` gave Smad3 FoxH1 inh 1.
Cc1ccc(NC(=O)C2C(c3ccccc3)C=CC(c3ccccc3)C2C(=O)O)cc1 (stereo not given) was read as Measles CPE 27*.
Screening CC(C)[C@@H]1O[C@H](/C=C/c2ccccc2)OCC1(C)C returned Smad3 FoxH1 inh 4.
`CN1CCN(CN2C(=O)[C@H]3[C@H]4C=C[C@@H]([C@@H]3C2=O)[C@H]2[C@@H]3C(=O)N(CN5CCN(C)CC5)C(=O)[C@@H]3[C@@H]42)CC1` gave Smad3 FoxH1 inh 57*.
For Nc1[nH]c(N=NC(=O)c2ccc(Cl)cc2)c2ccccc12 the results were Measles CPE 45*.
Screening CCC(CC)NC(=O)CCc1nc2ccccc2c(=O)[nH]1 returned Measles CPE 2.
`Cc1sc2c(c1C)CN(Cc1ccco1)CN2C(=O)c1ccccc1` gave MT1-MMP txn act 2.1* and Smad3 FoxH1 inh 5.
CCc1cccc(C)c1NC(=O)c1ccoc1C was read as MT1-MMP txn act 1.2, Smad3 FoxH1 inh 4 and Measles CPE 44*.
